NTMT1 inhibitor – blocks human N-terminal methyltransferase 1 activity; AID 1645870; NTMT1 MTase-Glo SAH luminescence, purified enzyme; 2.5% of 59,000 active; Potency, µM (titrated, usually from 114 µM), for inactives: at the top dose activity change, negative = inhibition, hits mostly inhibitors; Q9BV86;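 further: potency means the concentration at half of the fitted maximal effect; plate controls were DMSO vehicle for no effect and no enzyme for full effect; nearly all actives have a fitted effect of over 65% in size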
Target sequence (Q9BV86 whole entry, looked up): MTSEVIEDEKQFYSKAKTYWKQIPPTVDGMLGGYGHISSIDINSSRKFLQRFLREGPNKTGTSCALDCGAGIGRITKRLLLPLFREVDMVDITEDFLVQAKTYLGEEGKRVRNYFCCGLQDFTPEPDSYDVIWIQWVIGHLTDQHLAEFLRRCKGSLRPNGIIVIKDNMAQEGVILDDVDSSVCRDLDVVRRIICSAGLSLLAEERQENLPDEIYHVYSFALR
DRV1 agonist – agonists of human resolvin D1 receptor DRV1 (GPR32). O75388. CHO-K1 GPR32 beta-arrestin PathHunter luminescence, 90 min; zero percent set by DMSO-only wells. activation, % at 76.9 µM. 2.5% of 48,000 active;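 active means activation of at least 60% and not above a set upper limit, about 1 call in 100 departs from these limits; inconclusive means activation of 40% to 60%, or above that upper limit; inactive means activation under 40%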; further: 0% is about no effect
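Readings come from a cell-based beta-arrestin complementation format: CHO-K1 GPR32 stable cells (2,500/well) treated 90 min with compounds, then beta-Gal substrate added for 1 h before chemiluminescence imaging.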
OvCa metastasis – blocks SKOV3ip1 adhesion and invasion in omental model; SKOV3ip1-GFP adhesion/invasion on 3D omental model, fluorescence; Potency, µM (series often up to 45.8 µM), inactives show at the highest dose activity change, negative = inhibition, hits mostly inhibitors; 0.1% of 46,000 active;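 further: potency means the concentration at half of the fitted maximal effect; plate controls were DMSO wells for no effect and tomatine positive control wells for full effect; nearly all actives have a fitted effect of over 65% in size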
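A 3D layer of primary human omental fibroblasts, mesothelial cells, fibronectin and collagen I, grown 48 hr, received SKOV3ip1-GFP cells in serum-free medium plus compounds at 0.36-46 umol/L. After 2 hr RT and 16 hr 37 C, fixed adherent GFP cells were counted; normalized to DMSO and tomatine.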
FH mod – Identification of activators of human fumarate hydratase by quantitative high-throughput screening; Fumarate hydratase, mitochondrial (Homo sapiens), P07954; FH coupled MDH/diaphorase resazurin fluorescence, 15 min; Potency, µM (highest dose often 79.9 µM), for the others: top-dose activity change, negative = inhibition, most hits filed as inhibitors; 0.22% of 54,000 active; AID 1347055, 2019; further: potency means the concentration at half of the fitted maximal effect; on the % scale 0 is the no-effect control and ±100 the full control effect; the screen sought activators but most active calls are inhibition curves; nearly all actives have a fitted effect of over 45% in size
Starred values were filed as active, the others as inactive; i = inactive; ? = inconclusive; / = no result shown; ! = a repeat was not active; [ ] = another dose, or the depositor's remark. In the library only some 3.8% were active in any assay of this set; here they are far more common. Unless noted, the call rests on the fitted dose curve; in most records, active means well fitted curve in the direction sought with a large enough effect; inconclusive means small, poorly fitted or top-dose-only effect, or another doubt; inactive means no such curve, though single readings can be large; an effect the other way counts as inactive or inconclusive.

SMILES | NTMT1 inhibitor | DRV1 agonist | OvCa metastasis | FH mod
Cc1ccc(S(=O)(=O)Cc2nc(-c3ccc(C(=O)NCc4ccccc4)cc3)oc2C)cc1 | 5.2% | 77.2* | -9.4% | 4.9%
O=S(=O)(Nc1cccc(F)c1)c1ccc2[nH]c3c(c2c1)CCCCC3 | -10.7% | 61.6* | -16.3% | 35.5µM*
OCc1cnc(SCc2cccc(F)c2)n1Cc1ccc(F)cc1 | -26.0% | 88.6* | i | -5.3%
CCOc1cccc(NC(=O)C2CC(=O)N(C)C(=Nc3ccc(F)cc3)S2)c1 (stereo not drawn) | -15.6% | 77.6* | 2.4% | ?
CCC(C)Nc1ncnc2c1cnn2-c1ccc(F)cc1 (stereo not drawn) | -14.7% | 65.1* | -2.7% | 19.1%
O=C(Cn1nc(-c2ccccc2)ccc1=O)NCCc1ccccc1 | -9.9% | / | / | /
CCOc1ccccc1NC(=O)CSc1nc(=O)[nH]c2c1CCCC2 | -7.0% | 2.1 | 2.0% | -4.6%
CN(Cc1ccccc1)C(=O)C1CCN(Cc2cc3ccccc3n2Cc2ccccc2)CC1 | -26.3% | -39.5 | 7.8% | -27.3%
Cc1ccc(Cn2c(CO)cnc2SCC(=O)Nc2cccc(F)c2)cc1 | -2.2% | 29.0 | i | -22.9%
CN(C/C=C/c1ccccc1)Cc1cccc2ccccc12 | ? | 117.5* | / | -2.1%[53.3 µM]
COc1ccc(C2CC(=O)N(Cc3ccc(C)cc3)c3c2c(C)nn3-c2nc(C)cc(C)n2)c(OC)c1 (stereo not drawn) | 23.9% | 0.5 | 3.0% | -13.0%
O=C(Nc1ccc(C(=O)OCc2cc(=O)n3nc(C4CC4)sc3n2)cc1)c1ccccc1 | 8.3% | -6.2 | -3.3% | 7.5%
Cc1ccc(O)c(-c2n[nH]c3c2C(c2ccccc2F)N(Cc2ccco2)C3=O)c1 (stereo not drawn) | 6.6% | 13.1 | 12.6µM* | ?
Nc1ccc2cc3ccc(N)cc3nc2c1 | 35.5µM* | 32.4 | / | -15.2%[53.3 µM]
Cn1nc(-c2ccc(C(F)(F)F)cc2)nc2c(=O)n(C)c(=O)nc1-2 | -2.8%[57.5 µM] | / | / | 3.98µM*
O=C1N(Cc2ccccc2)c2ccccc2C1(O)c1c[nH]c2ccccc12 (stereo not drawn) | 3.8% | ? | -19.8% | -17.0%
CC(C)c1c(C(=O)Nc2ccccc2)c(-c2ccccc2)c(-c2ccc(F)cc2)n1CC[C@@H](O)C[C@@H](O)CC(=O)O | 35.5µM*! | -2.3 | / | 2.6%[20.6 µM]
Cc1c(Cl)cccc1NC(=O)c1ccc2snnc2c1 | 16.1% | -29.8 | 0.6% | 7.2%
O=C(CCCCCCC(=O)N/N=C/c1ccc(N(c2ccccc2)c2ccccc2)cc1)NO | 16.9% | / | / | /
Cc1nn(C)c2c1c(-c1ccccc1)cc(=O)n2Cc1ccc(F)cc1 | 0.1% | -4.4 | 2.0% | -27.3%
COc1ccc(C(=O)Nc2cccc(OCc3cc(=O)n4c5c(sc4n3)CCCC5)c2)cc1OC | 10.7% | 63.4* | 3.8% | 1.9%
CCc1ccc(CNC(=O)c2ccc(NC(=O)N3CCSc4ncccc43)cc2)cc1 | 4.6% | -6.1 | -9.7% | -8.5%
Cc1ccc(CN2C(=O)C(O)(c3c(C)[nH]c4ccccc34)c3ccccc32)cc1 (stereo not drawn) | ? | 70.0* | i | ?
CCOC(=O)N1CCC(NC(=O)c2cnn(-c3cccc(Cl)c3C)c2C2CCN(C(=O)OC(C)(C)C)CC2)CC1 | 5.9% | 8.5 | -18.2% | -15.4%
COc1ccccc1NC(=O)c1cc2cc3ccc(OC)c(Cl)c3nc2s1 | 39.8µM* | -2.5 | -6.0% | -6.0%
SMILES | NTMT1 inhibitor | DRV1 agonist | OvCa metastasis | FH mod
CCOC(=O)c1ccccc1NC(=O)CSc1ncc(CO)n1Cc1ccc(C)cc1 | / | 73.8* | -5.1% | /
Cc1ccc(CCNC(=O)c2ccc3nc(N4CCC(C)CC4)sc3c2)cc1 | 0.6% | -9.0 | i | 1.3%
CN1CCN(c2ccc(-c3nc(-c4ccccc4)no3)cc2[N+](=O)[O-])CC1 | 0.8% | 83.1* | ? | -10.0%
CCOc1ccccc1NC(=O)CSc1nccn1-c1ccc(Cl)cc1 | -14.7% | -6.7 | i | -10.1%
Cc1c(-c2cnccn2)ssc1=S | 3.16µM* | / | / | /
O=C(Nc1ccc(O)cc1)c1cccc(S(=O)(=O)N2CCOCC2)c1 | -14.4% | -25.6 | -5.7% | -16.5%
